# Assay results published in a collection of fitness landscapes (doi:10.1016/j.celrep.2020.107928).
# The full ranking holds about 81,000 sequences; the median of “one-hybrid fitness for binding NBS DNA” is about -0.1, and the highest 2% start at about 0.36. The sample holds the highest values, similar sequences and a random draw of the others, so the mix is not that of the screen.
# B1: Caulobacter ParB omega fusion; a variant is named by its letters at X, in order, B8GW30 (parent)
# chain: MESVVVGEPGMSEGRRGLGRGLSALLGEVDAAPAQAPGEQLGGSREAPIEILQRNPDQPRRTFREEDLEDLSNSIREKGVLQPILVRPSPDTAGEYQIVAGERAWRAAQRAGLKTVPIMVRELDDLAVLEIGIIENVQRADLNVLEEALSYKVLMEKFERTQENIAQTIGKSXSHVANXMRLLXLPDEVQSYLVSGELTAXHARAIAAAADPVALAKQIIEGGLSVRETEALARKAPNLSAGKSKGGRPPRVKDTDTQALESDLSSVLGLDVSIDHRGSTGTLTITYATLEQLDDLCNRLTRGI
# Variants of: B1
# Assay: one-hybrid fitness for binding NBS DNA (the Noc-binding site; scaled: cognate 1, non-cognate 0); higher = stronger binding
# Settings: with NBS DNA site
# Outline: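 Values were rescaled so that cognate is 1 and non-cognate is 0. Each is a fitness, the log change in a variant's read ratio to wild type from Illumina reads of plasmids before and after selection, with three replicate libraries pooled and variants under 10 reads dropped. Selection of the Caulobacter ParB libraries, four specificity codons randomised, used E. coli USO with a HIS3 reporter, site 19 bp from the promoter, on M9-minus-histidine with 0.1 mM IPTG and 5 mM 3-AT for 48 hours at 37°C.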
row,Variant,one-hybrid fitness for binding NBS DNA
1,IMHC,≤ 0.2
2,VAPN,≤ 0.2
3,GWLG,≤ 0.2
4,KQKS,≤ 0.2
5,FLVG,≤ 0.2
6,LDND,≤ 0.2
7,SIIL,≤ 0.2
8,AHHA,≤ 0.2
9,SHVW,≤ 0.2
10,CFRT,≤ 0.2
11,RYIS,≤ 0.2
12,RYCH,≤ 0.2
13,RYHS,0.441
14,RYND,≤ 0.2
15,RYCS,0.395
16,RYCP,≤ 0.2
17,RYWS,≤ 0.2
18,RYDS,≤ 0.2
19,RYHD,≤ 0.2
20,RYYS,0.371
21,RYHN,≤ 0.2
22,RYNS,0.497
23,EYQC,≤ 0.2
24,RKSA,0.284
25,PEMV,≤ 0.2

row,Variant,one-hybrid fitness for binding NBS DNA
1,LCRH,≤ 0.2
2,YRHS,≤ 0.2
3,RYGD,≤ 0.2
4,RYGN,≤ 0.2
5,RYHQ,≤ 0.2
6,RYGF,≤ 0.2
7,RYQY,≤ 0.2
8,RYHG,≤ 0.2
9,RYQF,≤ 0.2
10,RYQT,0.381
11,RYGC,≤ 0.2
12,RYGT,0.373
13,RYGS,0.426
14,RYHT,0.45
15,TIRS,≤ 0.2
16,SHCW,≤ 0.2
17,PSRV,≤ 0.2
18,QMAC,≤ 0.2
19,DGSR,≤ 0.2
20,HLCR,≤ 0.2
21,TSRL,≤ 0.2
22,VDPI,≤ 0.2
23,VKWG,≤ 0.2
24,NFAR,≤ 0.2
25,TAGV,≤ 0.2

row,Variant,one-hybrid fitness for binding NBS DNA
1,RRAR,0.757
2,RRAG,0.357
3,RRFR,0.728
4,RRAM,0.306
5,NERC,≤ 0.2
6,VQTI,≤ 0.2
7,RMTM,≤ 0.2
8,VKPG,≤ 0.2
9,MIPC,≤ 0.2
10,QCAR,0.643
11,QPAR,≤ 0.2
12,QSAR,0.526
13,QEAR,≤ 0.2
14,QIAR,0.397
15,QIFR,0.301
16,QSAD,≤ 0.2
17,QIAH,≤ 0.2
18,QSAH,≤ 0.2
19,PIRY,≤ 0.2
20,TWMC,≤ 0.2
21,IDTL,≤ 0.2
22,TIIR,≤ 0.2
23,NVDM,≤ 0.2
24,SALS,≤ 0.2
25,QLVH,≤ 0.2

row,Variant,one-hybrid fitness for binding NBS DNA
1,QLKH,0.487
2,QLKN,0.365
3,QLKS,0.573
4,QSKN,0.359
5,QCKN,0.445
6,QLKP,≤ 0.2
7,QLVS,≤ 0.2
8,QLKD,≤ 0.2
9,QLKQ,0.331
10,QPKN,≤ 0.2
11,QLVN,≤ 0.2
12,HLWL,≤ 0.2
13,WMPR,≤ 0.2
14,DMKY,≤ 0.2
15,PLDP,≤ 0.2
16,TIRA,≤ 0.2
17,EGSN,≤ 0.2
18,LRCP,≤ 0.2
19,GCSF,≤ 0.2
20,HDFR,≤ 0.2
21,DATM,≤ 0.2
22,TSVL,≤ 0.2
23,CRHF,≤ 0.2
24,RAQC,≤ 0.2
25,RHQT,0.39

row,Variant,one-hybrid fitness for binding NBS DNA
1,RHPT,≤ 0.2
2,RDQT,≤ 0.2
3,RSQT,0.418
4,RFQT,0.242
5,RHIT,0.243
6,RAQT,0.395
7,RHLT,0.33
8,RAQP,≤ 0.2
9,RHRT,0.583
10,RHYT,0.287
11,CHYG,≤ 0.2
12,ASMD,≤ 0.2
13,FIRR,≤ 0.2
14,MIQP,≤ 0.2
15,RCQT,0.513
16,RIQT,0.329
17,RPQT,≤ 0.2
18,QRKA,0.692
19,NRKA,≤ 0.2
20,QPVA,≤ 0.2
21,QCVA,0.298
22,DRKA,≤ 0.2
23,QRVA,0.511
24,TSKG,≤ 0.2
25,PRAV,≤ 0.2

row,Variant,one-hybrid fitness for binding NBS DNA
1,TDDT,≤ 0.2
2,IQLF,≤ 0.2
3,LTEG,≤ 0.2
4,QNKR,0.504
5,QNRR,0.439
6,QNKN,≤ 0.2
7,QNDR,≤ 0.2
8,QNVR,≤ 0.2
9,QNYR,0.203
10,MEGC,≤ 0.2
11,QRHA,0.629
12,QIHA,0.201
13,QCHA,0.422
14,QSHA,0.275
15,QKHA,0.28
16,QPHA,≤ 0.2
17,ADPD,≤ 0.2
18,TEMV,≤ 0.2
19,FTMS,≤ 0.2
20,MEGT,≤ 0.2
21,APSI,≤ 0.2
22,RVGH,≤ 0.2
23,RVGS,0.463
24,RVGF,≤ 0.2
25,RVGR,0.491

row,Variant,one-hybrid fitness for binding NBS DNA
1,RVGM,≤ 0.2
2,RVGD,≤ 0.2
3,RVGP,≤ 0.2
4,RVGT,0.491
5,RVGN,≤ 0.2
6,AKNC,≤ 0.2
7,RDQV,≤ 0.2
8,QMHW,≤ 0.2
9,MIEP,≤ 0.2
10,EVLS,≤ 0.2
11,MMLC,≤ 0.2
12,CVFT,≤ 0.2
13,HSNA,≤ 0.2
14,QYRS,0.644
15,QYDH,≤ 0.2
16,QYRD,≤ 0.2
17,QYRN,0.38
18,QYYH,≤ 0.2
19,QYRH,0.541
20,QYRP,0.216
21,QYYS,0.312
22,QYIS,0.202
23,GEPE,≤ 0.2
24,HWPK,≤ 0.2
25,GQSC,≤ 0.2

row,Variant,one-hybrid fitness for binding NBS DNA
1,RFKM,≤ 0.2
2,AIRM,≤ 0.2
3,RCKS,0.612
4,RLKS,0.554
5,RHKS,0.57
6,RHKP,≤ 0.2
7,RLKD,≤ 0.2
8,RPKS,≤ 0.2
9,RFKH,≤ 0.2
10,RFKS,0.444
11,RHKN,0.205
12,RCKD,≤ 0.2
13,RFKN,≤ 0.2
14,RLKN,≤ 0.2
15,TSAW,≤ 0.2
16,RVSW,≤ 0.2
17,DRFC,≤ 0.2
18,SYSC,≤ 0.2
19,PYQW,≤ 0.2
20,SPAY,≤ 0.2
